Results from the supplement of paper PMC10849652.
About 8,800 targets were measured; listed, in parts, are those with a hit and a random draw of the rest. About 0.5% of all pairs of compound and target were hits.

How the values were obtained:
Experiment in all cases: log2 fold change, soluble protein after heating vs DMSO (PISA); higher = thermal stabilisation; K562 lysate, 10 uM; active = over 0.2 and 3.5 SD of the protein, either way, in both replicates (recomputed)
[1] = compound: CCCS(=O)(=O)Nc1ccc(F)c(C(=O)c2c[nH]c3ncc(-c4ccc(Cl)cc4)cc23)c1F [vemurafenib]
In short: (§1)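 A 30 min treatment with 10 μM compound was applied to crude K562 extract at 1 mg/mL protein in PBS pH 7.4 with 1 mM MgCl2. Heating for 3 min spanned 48°C-58°C, after which aliquots were pooled, adjusted to 0.5% NP-40 at 4°C and spun at 21,000xg for 90 min. TMTpro 16plex LC-MS/MS of the supernatant, with channel sums equalised, gave values recorded as log-two fold change in thermal stability against solvent controls, from duplicates.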

[2] = compound: CCCS(=O)(=O)Nc1ccc(F)c(C(=O)c2c[nH]c3ncc(Cl)cc23)c1F
In short: as §1

[3] = compound: CCN(CCCOc1ccc2c(Nc3cc(CC(=O)Nc4cccc(F)c4)[nH]n3)ncnc2c1)CCOP(=O)(O)O [barasertib]
In short: as §1

[4] = compound: CC[C@@H]1C(=O)N(C)c2cnc(Nc3ccc(C(=O)NC4CCN(C)CC4)cc3OC)nc2N1C1CCCC1
In short: as §1

[5] = compound: CC[C@@H]1C(=O)N(C)c2cnc(Nc3ccc(C(=O)N[C@H]4CC[C@H](N5CCN(CC6CC6)CC5)CC4)cc3OC)nc2N1C(C)C [volasertib]
In short: as §1

[6] = compound: CCn1c(C(=O)N(C2CC2)C2CC2)cc2c3c(ncn3C)c(Nc3cc(C)n(C)n3)nc21
In short: as §1

[7] = compound: CCn1cc(-c2ccnc3[nH]c(-c4cccc(CN(C)C)c4)cc23)c(-c2ccc(NC(=O)N(C)C)cc2)n1
In short: as §1

[8] = compound: CN1CCC(CNc2ccc3ncc(-c4cccc(OC(F)(F)F)c4)n3n2)CC1
In short: as §1

[9] = compound: CN1CCN(CCOc2cc(OC3CCOCC3)c3c(Nc4c(Cl)ccc5c4OCO5)ncnc3c2)CC1 [saracatinib]
In short: as §1

[10] = compound: CN1CCN(c2nc(C3=C(c4c[nH]c5ccccc45)C(=O)NC3=O)c3ccccc3n2)CC1 [sotrastaurin]
In short: as §1

[11] = compound: CN1CC[C@H](c2c(O)cc(O)c3c(=O)cc(-c4ccccc4Cl)oc23)[C@H](O)C1 [alvocidib]
In short: as §1

[12] = compound: CN1CCc2c(c3ccccc3n2Cc2ccc(C(=O)NO)cc2)C1 [Tubastatin A]
In short: as §1

[13] = compound: CNC(=O)C1=CC=CC=C1NC2=NC(=NC=C2Cl)NC3=C(C=C(C=C3)N4CCOCC4)OC
In short: as §1

[14] = compound: CNC(=O)c1ccc(Nc2ncc(C(F)(F)F)c(NCc3nccnc3N(C)S(C)(=O)=O)n2)cc1 [defactinib]
In short: as §1

[15] = compound: CNc1nc(-c2ccc3c(N)n[nH]c3c2)cc(N2C[C@@H](C(=O)NC3CCCCC3)CC[C@H]2C)n1
In short: as §1

[16] = compound: COC(=O)N[C@@H](C)CNc1nccc(-c2cn(C(C)C)nc2-c2cc(Cl)cc(NS(C)(=O)=O)c2F)n1 [encorafenib]
In short: as §1

[17] = compound: COC(=O)[C@H](CCSC)NC(=O)C1=C(C=C(C=C1)NC[C@H](CS)N)C2=CC=CC=C2
In short: as §1

[18] = compound: COc1cc(Nc2ncc3c(n2)-c2ccc(Cl)cc2C(c2c(F)cccc2OC)=NC3)ccc1C(=O)O [alisertib]
In short: as §1

[19] = compound: COc1cc2nc(-c3cc(F)ccc3O)nc(N[C@@H]3CNC[C@H]3C(C)(C)O)c2cc1OC
In short: as §1

[20] = compound: COc1cc2ncnc(Nc3ccc(F)c(Cl)c3)c2cc1OCCCN1CCOCC1 [gefitinib]
In short: as §1

Measured: log2 fold change

HDHD5 (UniProt Q9BXW7)
Chain of UniProt Q9BXW7 (Q9BXW7 whole entry, looked up): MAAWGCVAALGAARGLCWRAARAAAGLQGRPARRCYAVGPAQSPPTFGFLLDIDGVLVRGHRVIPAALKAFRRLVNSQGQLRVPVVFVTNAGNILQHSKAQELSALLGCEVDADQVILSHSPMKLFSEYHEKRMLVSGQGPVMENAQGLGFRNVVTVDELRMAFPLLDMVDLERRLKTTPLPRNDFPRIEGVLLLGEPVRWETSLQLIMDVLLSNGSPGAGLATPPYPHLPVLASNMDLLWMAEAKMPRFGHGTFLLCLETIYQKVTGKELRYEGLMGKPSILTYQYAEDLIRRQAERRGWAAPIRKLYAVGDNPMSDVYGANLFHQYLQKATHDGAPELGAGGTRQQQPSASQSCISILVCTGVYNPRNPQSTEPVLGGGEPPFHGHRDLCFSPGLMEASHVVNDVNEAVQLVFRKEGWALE
inactive: [1] -0.033 | [2] 0.043 | [3] -0.137 | [4] -0.076 | [5] -0.02 | [6] 0.01 | [7] 0 | [8] 0.011 | [9] -0.06 | [10] 0.05 | [11] -0.097 | [12] -0.078 | [13] 0.041 | [14] -0.069 | [15] 0.034 | [16] 0.026 | [17] 0.024 | [18] 0.031 | [19] 0.012 | [20] -0.063

KHDRBS1 (UniProt Q07666)
Chain of UniProt Q07666 (Q07666 whole entry, looked up): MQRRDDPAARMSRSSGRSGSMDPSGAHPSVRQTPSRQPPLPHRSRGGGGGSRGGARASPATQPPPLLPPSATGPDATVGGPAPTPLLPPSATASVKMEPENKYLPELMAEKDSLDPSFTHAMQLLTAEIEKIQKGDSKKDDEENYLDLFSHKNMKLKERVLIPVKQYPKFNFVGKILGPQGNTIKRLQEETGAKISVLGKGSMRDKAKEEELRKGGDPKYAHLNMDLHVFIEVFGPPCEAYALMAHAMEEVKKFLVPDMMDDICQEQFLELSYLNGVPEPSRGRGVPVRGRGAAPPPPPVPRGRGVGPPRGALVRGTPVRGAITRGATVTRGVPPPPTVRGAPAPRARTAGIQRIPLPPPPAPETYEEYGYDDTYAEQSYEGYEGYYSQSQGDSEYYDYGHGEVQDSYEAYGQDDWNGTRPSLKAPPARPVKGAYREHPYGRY
inactive: [1] -0.025 | [2] 0.004 | [3] 0.034 | [4] -0.024 | [5] -0.024 | [6] -0.002 | [7] 0.083 | [8] -0.048 | [9] -0.004 | [10] -0.008 | [11] 0.039 | [12] -0.045 | [13] 0.017 | [14] -0.006 | [15] 0.007 | [16] 0.019 | [17] -0.139 | [18] -0.025 | [19] 0.011 | [20] -0.01

HSD17B12 (UniProt Q53GQ0)
inactive: [1] 0.073 | [2] 0.005 | [3] 0.047 | [4] 0.003 | [5] -0.096 | [6] -0.024 | [8] -0.107 | [9] 0.105 | [10] 0.071 | [11] 0.012 | [12] -0.089 | [13] -0.11 | [14] -0.021 | [15] -0.046 | [16] -0.016 | [17] 0.035 | [18] 0.022 | [19] 0.009 | [20] -0.131
active: [7] -0.304

HADHA (UniProt P40939)
Chain of UniProt P40939 (P40939 whole entry, looked up): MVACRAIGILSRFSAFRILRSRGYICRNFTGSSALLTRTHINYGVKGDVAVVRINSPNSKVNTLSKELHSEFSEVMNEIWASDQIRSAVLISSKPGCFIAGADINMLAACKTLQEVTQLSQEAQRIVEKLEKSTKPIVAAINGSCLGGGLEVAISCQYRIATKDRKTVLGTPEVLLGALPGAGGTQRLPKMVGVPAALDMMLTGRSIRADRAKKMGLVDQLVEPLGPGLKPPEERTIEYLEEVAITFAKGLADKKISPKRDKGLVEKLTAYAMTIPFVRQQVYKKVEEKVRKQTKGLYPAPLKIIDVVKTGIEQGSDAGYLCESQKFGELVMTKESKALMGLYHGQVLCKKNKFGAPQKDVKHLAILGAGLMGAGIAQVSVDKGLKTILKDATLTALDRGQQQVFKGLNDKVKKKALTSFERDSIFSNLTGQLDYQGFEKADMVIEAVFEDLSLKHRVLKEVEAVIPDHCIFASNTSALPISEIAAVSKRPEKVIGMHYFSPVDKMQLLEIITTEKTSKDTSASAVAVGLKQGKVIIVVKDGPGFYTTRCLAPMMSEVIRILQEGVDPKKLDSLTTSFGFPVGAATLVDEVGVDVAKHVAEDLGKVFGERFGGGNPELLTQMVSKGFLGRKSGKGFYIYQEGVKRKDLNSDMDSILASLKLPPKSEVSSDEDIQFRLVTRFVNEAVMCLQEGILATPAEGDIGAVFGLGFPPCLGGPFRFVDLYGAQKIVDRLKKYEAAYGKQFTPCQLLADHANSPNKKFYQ
inactive: [1] 0.019 | [2] -0.002 | [3] -0.103 | [4] -0.024 | [5] 0.09 | [6] -0.036 | [7] 0.012 | [8] 0.071 | [9] -0.04 | [10] -0.025 | [11] -0.011 | [12] -0.003 | [13] 0.069 | [14] -0.042 | [15] 0.037 | [16] -0.063 | [17] 0.088 | [18] -0.017 | [19] -0.041 | [20] 0.021

H2AFY (UniProt O75367)
inactive: [1] -0.042 | [2] 0.013 | [3] 0.094 | [4] 0.131 | [5] -0.036 | [6] -0.001 | [7] -0.059 | [8] 0.056 | [9] -0.077 | [10] 0.104 | [11] -0.034 | [12] 0.079 | [13] -0.026 | [14] 0.106 | [16] 0.094 | [17] 0.014 | [18] 0.001 | [19] 0 | [20] 0
active: [15] 0.329

HEATR3 (UniProt Q7Z4Q2)
inactive: [1] 0.025 | [2] 0.026 | [3] 0.026 | [4] -0.048 | [5] -0.028 | [6] 0.032 | [7] -0.064 | [8] -0.089 | [9] -0.019 | [10] 0.026 | [11] 0.007 | [12] -0.129 | [13] 0.02 | [14] 0.012 | [15] 0 | [16] 0.014 | [17] 0.116 | [18] 0.018 | [19] -0.046 | [20] 0.003

HLTF (UniProt Q14527)
Chain of UniProt Q14527 (Q14527 whole entry, looked up): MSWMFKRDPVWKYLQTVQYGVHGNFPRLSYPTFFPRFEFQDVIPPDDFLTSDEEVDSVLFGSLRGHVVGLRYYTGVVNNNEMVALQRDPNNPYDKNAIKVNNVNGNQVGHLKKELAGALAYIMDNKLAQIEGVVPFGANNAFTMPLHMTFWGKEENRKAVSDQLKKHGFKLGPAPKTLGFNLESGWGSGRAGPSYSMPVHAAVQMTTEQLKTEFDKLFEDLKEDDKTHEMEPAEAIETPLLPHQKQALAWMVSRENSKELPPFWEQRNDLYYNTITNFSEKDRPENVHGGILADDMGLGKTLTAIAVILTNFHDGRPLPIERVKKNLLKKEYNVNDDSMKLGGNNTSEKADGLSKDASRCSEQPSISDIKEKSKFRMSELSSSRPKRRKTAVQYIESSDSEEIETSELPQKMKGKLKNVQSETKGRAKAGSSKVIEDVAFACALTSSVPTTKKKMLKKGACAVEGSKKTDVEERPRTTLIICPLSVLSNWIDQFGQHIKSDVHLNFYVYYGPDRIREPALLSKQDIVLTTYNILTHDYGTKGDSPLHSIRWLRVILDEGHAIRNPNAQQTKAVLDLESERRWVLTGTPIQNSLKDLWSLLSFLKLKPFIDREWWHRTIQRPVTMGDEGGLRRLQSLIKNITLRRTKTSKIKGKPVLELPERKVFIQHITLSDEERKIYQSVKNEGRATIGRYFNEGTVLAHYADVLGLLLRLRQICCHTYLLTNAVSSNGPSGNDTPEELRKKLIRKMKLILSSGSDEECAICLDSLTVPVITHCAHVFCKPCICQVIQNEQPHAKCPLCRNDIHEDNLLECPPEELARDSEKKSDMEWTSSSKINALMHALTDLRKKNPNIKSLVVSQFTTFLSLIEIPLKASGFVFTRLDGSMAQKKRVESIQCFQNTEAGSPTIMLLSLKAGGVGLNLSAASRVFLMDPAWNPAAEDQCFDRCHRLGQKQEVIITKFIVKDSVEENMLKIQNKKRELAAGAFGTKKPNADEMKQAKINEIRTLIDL
inactive: [1] -0.008 | [2] -0.044 | [3] 0.077 | [4] -0.002 | [5] -0.043 | [6] 0.028 | [7] -0.024 | [8] 0.073 | [9] 0.004 | [10] 0.017 | [11] -0.027 | [12] -0.083 | [13] -0.001 | [14] 0.028 | [15] 0.025 | [16] 0.004 | [17] 0.104 | [18] 0.048 | [19] 0.01 | [20] 0.076

KARS1 (UniProt Q15046)
Chain of UniProt Q15046 (Q15046 whole entry, looked up): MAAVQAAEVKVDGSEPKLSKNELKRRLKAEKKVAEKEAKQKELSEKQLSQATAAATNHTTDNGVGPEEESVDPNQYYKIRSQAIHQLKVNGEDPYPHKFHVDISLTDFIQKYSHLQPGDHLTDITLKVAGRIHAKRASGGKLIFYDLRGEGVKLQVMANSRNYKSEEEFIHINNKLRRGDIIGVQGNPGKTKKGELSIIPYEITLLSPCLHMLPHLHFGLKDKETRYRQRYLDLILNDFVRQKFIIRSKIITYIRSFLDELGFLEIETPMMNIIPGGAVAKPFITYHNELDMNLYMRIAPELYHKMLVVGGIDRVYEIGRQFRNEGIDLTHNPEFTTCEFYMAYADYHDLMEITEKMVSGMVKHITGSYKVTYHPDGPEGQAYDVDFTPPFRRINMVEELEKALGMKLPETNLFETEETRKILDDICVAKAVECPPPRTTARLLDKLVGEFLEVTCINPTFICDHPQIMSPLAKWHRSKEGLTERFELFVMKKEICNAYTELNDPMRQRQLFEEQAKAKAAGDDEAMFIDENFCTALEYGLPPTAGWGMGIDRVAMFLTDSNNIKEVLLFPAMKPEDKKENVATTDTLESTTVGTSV
active: [17] 0.379
inactive: [1] 0.003 | [2] -0.002 | [3] 0.002 | [4] -0.072 | [5] -0.026 | [6] 0.024 | [7] 0.046 | [8] -0.052 | [9] 0.004 | [10] 0.004 | [11] 0.027 | [12] -0.01 | [13] -0.037 | [14] 0 | [15] -0.035 | [16] -0.028 | [18] 0.012 | [19] -0.011 | [20] -0.022

GLYR1 (UniProt Q49A26)
inactive: [1] -0.059 | [2] 0.019 | [3] 0.162 | [4] 0.045 | [5] -0.005 | [6] 0.011 | [7] -0.088 | [8] 0.038 | [9] 0.05 | [10] 0.064 | [11] 0.013 | [12] -0.007 | [13] -0.046 | [14] -0.084 | [15] -0.078 | [16] -0.001 | [17] 0.074 | [18] -0.011 | [19] -0.046 | [20] -0.093

INTS5 (UniProt Q6P9B9)
inactive: [1] 0.052 | [2] -0.167 | [3] 0.044 | [4] 0.042 | [5] 0.223 | [6] 0.023 | [7] 0.029 | [8] -0.072 | [9] 0.069 | [10] -0.092 | [11] 0.038 | [12] -0.055 | [13] 0.027 | [14] 0.017 | [15] -0.047 | [16] 0.02 | [17] -0.259 | [18] 0.028 | [19] 0.013 | [20] 0.045

HNRNPD isoform 2 (UniProt Q14103)
inactive: [1] 0.011 | [2] 0.002 | [3] -0.052 | [4] 0.022 | [5] 0.029 | [6] -0.036 | [8] -0.135 | [9] 0 | [10] -0.08 | [11] 0.142 | [12] 0.108 | [13] 0.001 | [14] -0.043 | [15] 0.065 | [16] -0.032 | [17] -0.008 | [18] 0.018 | [19] -0.008 | [20] 0
active: [7] 0.857

HS1BP3 (UniProt Q53T59)
Chain of UniProt Q53T59 (Q53T59 whole entry, looked up): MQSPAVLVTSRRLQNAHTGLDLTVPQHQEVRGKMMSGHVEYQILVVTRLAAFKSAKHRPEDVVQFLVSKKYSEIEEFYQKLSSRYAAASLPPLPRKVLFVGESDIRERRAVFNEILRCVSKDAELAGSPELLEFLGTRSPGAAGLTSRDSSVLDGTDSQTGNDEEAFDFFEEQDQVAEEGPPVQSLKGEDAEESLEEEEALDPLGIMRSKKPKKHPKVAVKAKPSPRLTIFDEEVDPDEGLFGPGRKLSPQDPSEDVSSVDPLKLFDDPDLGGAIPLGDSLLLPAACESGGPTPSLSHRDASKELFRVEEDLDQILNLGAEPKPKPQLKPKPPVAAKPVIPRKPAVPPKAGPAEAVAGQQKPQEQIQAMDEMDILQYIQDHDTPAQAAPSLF
inactive: [1] -0.003 | [2] -0.012 | [3] 0.056 | [4] 0.029 | [5] -0.002 | [6] 0.014 | [7] -0.238 | [8] 0.092 | [9] 0.082 | [10] 0.013 | [11] -0.054 | [12] 0.034 | [13] -0.015 | [14] -0.016 | [15] -0.052 | [16] 0.009 | [17] -0.088 | [18] -0.021 | [19] 0.021 | [20] -0.031

HAUS7 isoform 2 (UniProt Q99871)
Chain of UniProt Q99871 (Q99871 whole entry, looked up): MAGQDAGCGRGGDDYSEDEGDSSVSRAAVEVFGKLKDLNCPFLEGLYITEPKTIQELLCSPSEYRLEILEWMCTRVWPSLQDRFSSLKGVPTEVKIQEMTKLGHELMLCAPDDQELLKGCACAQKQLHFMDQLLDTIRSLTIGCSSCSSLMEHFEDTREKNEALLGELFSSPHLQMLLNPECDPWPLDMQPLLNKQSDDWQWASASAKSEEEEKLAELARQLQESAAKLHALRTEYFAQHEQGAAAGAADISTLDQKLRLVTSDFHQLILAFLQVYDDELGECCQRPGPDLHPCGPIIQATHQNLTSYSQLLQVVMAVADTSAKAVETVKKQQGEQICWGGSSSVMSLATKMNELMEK
inactive: [1] -0.054 | [2] 0.006 | [3] 0.002 | [4] 0.005 | [5] -0.06 | [6] -0.021 | [7] 0.073 | [8] -0.173 | [9] 0.044 | [10] -0.025 | [11] 0.001 | [12] -0.128 | [13] 0.021 | [14] -0.045 | [15] -0.021 | [16] 0.024 | [17] 0.099 | [18] 0.031 | [19] -0.135 | [20] -0.043

HECTD4 (UniProt J3KPF0)
inactive: [1] 0.04 | [2] 0.035 | [3] 0.014 | [4] 0.009 | [5] -0.09 | [6] 0.037 | [7] 0.007 | [8] 0.043 | [9] 0.006 | [10] -0.024 | [11] -0.027 | [12] -0.075 | [13] 0.001 | [14] 0.012 | [15] -0.017 | [16] -0.072 | [17] 0.146 | [18] 0.013 | [19] 0.045 | [20] -0.043

GLUL (UniProt P15104)
Chain of UniProt P15104 (P15104 whole entry, looked up): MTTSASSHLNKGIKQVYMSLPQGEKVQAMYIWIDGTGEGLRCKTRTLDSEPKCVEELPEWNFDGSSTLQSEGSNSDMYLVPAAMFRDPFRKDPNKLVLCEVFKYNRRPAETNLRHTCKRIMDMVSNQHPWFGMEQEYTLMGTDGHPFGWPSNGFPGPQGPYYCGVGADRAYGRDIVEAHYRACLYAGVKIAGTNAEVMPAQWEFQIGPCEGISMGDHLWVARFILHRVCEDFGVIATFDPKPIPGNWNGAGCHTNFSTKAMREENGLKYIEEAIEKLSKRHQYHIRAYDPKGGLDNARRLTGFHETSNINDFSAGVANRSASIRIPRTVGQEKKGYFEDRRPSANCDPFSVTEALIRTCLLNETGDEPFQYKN
inactive: [1] -0.055 | [2] 0.012 | [3] -0.026 | [4] -0.028 | [5] -0.024 | [6] 0.021 | [7] 0.326 | [8] -0.058 | [9] -0.004 | [10] 0.016 | [11] 0.011 | [12] 0.015 | [13] 0.034 | [14] 0.027 | [15] -0.125 | [16] -0.002 | [17] 0.029 | [18] 0.002 | [19] -0.019 | [20] -0.004

IFNGR1 (UniProt P15260)
Chain of UniProt P15260 (P15260 whole entry, looked up): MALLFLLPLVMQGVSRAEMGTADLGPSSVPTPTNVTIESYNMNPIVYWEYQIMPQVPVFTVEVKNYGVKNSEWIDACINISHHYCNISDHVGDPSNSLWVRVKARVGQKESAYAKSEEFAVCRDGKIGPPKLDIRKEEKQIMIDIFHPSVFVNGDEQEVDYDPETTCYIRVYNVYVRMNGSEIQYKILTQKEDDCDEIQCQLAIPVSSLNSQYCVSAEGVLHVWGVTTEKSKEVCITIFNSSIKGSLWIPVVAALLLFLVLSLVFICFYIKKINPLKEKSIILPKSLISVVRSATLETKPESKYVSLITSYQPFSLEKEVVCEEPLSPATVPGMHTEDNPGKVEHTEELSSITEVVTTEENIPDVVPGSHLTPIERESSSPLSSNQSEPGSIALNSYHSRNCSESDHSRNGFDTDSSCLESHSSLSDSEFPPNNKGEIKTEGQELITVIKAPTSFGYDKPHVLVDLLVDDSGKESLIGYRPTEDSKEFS
inactive: [1] 0.182 | [2] -0.07 | [3] -0.051 | [4] 0.234 | [5] 0.08 | [6] -0.153 | [8] 0.331 | [9] 0.032 | [10] -0.018 | [11] -0.348 | [12] 0.157 | [13] -0.022 | [14] -0.164 | [15] 0.272 | [16] -0.018 | [17] -0.002 | [18] 0.138 | [19] 0.106 | [20] -0.036
active: [7] -0.641
